An excerpt weighted towards active compounds, which were near 1.2% of everything screened.
Sa ugtP lethal = compounds lethal to S. aureus RN4220 ugtP deletion mutant; OD600 growth, 16 h; growth inhibition, % (test concentration not listed); 0.54% of 330,000 active; AID 1259309; in the data active = growth inhibition above about 68%;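 also: plate controls were untreated wells for no effect and antibiotic for full effect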
TcdB inh = TcdB glycohydrolase inhibition; P18177; TcdB glycohydrolase enzymatic assay, plate reader; inhibition, % at 9.99 µM; 0.24% of 350,000 active; AID 652162; in the data active = inhibition above about 10%
Target sequence (P18177 whole entry, looked up): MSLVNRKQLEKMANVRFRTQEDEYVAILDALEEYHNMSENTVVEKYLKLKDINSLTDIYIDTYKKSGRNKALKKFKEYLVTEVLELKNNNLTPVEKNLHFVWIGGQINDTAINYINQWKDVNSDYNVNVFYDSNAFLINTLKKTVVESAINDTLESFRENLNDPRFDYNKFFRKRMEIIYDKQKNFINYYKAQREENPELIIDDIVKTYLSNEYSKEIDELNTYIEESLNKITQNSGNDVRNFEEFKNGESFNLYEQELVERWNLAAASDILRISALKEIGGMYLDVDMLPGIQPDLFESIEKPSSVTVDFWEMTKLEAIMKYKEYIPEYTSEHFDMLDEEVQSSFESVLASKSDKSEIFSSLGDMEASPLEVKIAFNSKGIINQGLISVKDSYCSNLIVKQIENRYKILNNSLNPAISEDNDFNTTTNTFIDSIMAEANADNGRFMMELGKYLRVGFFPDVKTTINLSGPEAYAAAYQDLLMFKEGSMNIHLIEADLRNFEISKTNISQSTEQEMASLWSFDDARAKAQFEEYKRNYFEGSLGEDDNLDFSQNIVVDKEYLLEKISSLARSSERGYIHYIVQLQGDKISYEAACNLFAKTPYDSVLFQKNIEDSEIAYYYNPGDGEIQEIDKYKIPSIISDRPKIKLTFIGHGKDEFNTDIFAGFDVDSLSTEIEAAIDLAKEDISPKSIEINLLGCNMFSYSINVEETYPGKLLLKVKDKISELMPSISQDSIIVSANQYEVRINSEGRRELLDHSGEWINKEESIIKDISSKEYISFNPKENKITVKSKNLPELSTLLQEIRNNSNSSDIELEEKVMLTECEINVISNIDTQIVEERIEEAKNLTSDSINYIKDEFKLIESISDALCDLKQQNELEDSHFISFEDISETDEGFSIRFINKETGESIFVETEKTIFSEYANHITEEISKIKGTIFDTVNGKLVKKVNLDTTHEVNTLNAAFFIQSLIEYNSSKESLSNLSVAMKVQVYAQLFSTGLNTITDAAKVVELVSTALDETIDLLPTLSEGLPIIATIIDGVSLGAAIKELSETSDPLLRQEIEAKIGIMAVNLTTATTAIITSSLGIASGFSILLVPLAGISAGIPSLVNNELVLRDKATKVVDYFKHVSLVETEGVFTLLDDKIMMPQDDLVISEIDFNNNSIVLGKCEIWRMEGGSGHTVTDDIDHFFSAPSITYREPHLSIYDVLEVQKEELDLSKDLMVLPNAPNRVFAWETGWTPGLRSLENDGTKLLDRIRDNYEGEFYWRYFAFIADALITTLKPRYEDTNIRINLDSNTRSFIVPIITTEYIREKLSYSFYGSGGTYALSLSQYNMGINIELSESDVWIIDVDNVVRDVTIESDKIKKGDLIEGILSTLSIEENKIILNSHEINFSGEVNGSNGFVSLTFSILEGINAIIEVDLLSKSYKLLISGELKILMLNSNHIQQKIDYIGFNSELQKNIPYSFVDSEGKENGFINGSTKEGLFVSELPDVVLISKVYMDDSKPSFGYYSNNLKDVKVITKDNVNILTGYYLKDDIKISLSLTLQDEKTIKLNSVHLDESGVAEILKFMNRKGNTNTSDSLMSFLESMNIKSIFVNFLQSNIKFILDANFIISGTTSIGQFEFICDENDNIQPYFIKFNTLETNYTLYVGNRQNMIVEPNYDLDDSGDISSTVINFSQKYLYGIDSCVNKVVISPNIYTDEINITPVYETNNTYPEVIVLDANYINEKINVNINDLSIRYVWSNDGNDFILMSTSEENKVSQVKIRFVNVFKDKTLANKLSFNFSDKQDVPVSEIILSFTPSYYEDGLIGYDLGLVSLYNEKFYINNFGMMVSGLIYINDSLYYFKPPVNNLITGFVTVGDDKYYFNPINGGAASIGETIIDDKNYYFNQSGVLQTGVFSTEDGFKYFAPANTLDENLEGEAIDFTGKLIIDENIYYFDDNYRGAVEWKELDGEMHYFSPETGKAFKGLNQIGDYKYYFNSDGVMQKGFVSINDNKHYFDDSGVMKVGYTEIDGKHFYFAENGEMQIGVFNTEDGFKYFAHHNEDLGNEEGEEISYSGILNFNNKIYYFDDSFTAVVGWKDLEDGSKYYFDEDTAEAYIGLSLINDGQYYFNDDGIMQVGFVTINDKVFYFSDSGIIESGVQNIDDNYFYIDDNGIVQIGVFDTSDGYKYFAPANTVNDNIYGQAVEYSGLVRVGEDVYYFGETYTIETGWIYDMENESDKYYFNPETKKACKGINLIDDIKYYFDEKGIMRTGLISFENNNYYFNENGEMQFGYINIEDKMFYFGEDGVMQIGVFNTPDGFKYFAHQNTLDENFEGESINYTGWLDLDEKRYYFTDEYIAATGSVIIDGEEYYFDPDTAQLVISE
PrP 5UTR inh = inhibition of PrP 5' UTR reporter expression; inhibition, % (no concentration beside the values); cell-based PrP 5' UTR mRNA reporter, plate reader; 0.35% of 340,000 active; in the data active = inhibition above about 52%; also: 0 = median of the neutral control wells
RN4220 kill = S. aureus RN4220 growth inhibition. OD600, 16 h. inhibition, % (no concentration beside the values). 0.33% of 330,000 active. AID 1259311; in the data active = inhibition above about 85%;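 also: plate controls were untreated cells for no effect and reference antibiotic for full effect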
PfHsp40 yeast = rescue of PfHsp40-mediated yeast toxicity. S. cerevisiae expressing PfHsp40, growth rescue, ATP luminescence. 0.68% of 340,000 active. growth rescue, % at 12.5 µM; in the data active = growth rescue above about 28%, passing the limit was not always enough; inconclusive = no clear call, values can overlap the other calls;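 also: yeast W303a lacking pdr1 and pdr3 grown in galactose medium; growth measured after three days at 30 °C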
Starred values were filed as active, the others as inactive; ? = inconclusive; / = no result shown.

SMILES	Sa ugtP lethal	TcdB inh	PrP 5UTR inh	RN4220 kill	PfHsp40 yeast
COc1ccc(C(C)NC(=O)CCc2ccccc2)cc1 (stereo not drawn)	1	1	-46	2	-2
CC(=O)N(CC(C)C(=O)O)c1c(I)cc(I)c(N)c1I (stereo not drawn)	10	1	3	6	-1
CCCOc1ccc2oc(=O)c3c(c2c1)CCCN3C(=O)CN1CCc2ccccc2C1	86*	/	7	10	0
CCCCCCCCCCn1c2c(c(=N)c3c1CCC3)CCC2	100*	/	5	100*	291*
CO[C@H]1CN(C)C(=O)c2ccc(NC(=O)c3ccccc3)cc2OC[C@H](C)N(CC2CC2)C[C@@H]1C	/	0	/	/	/
ClC(Cl)(c1nnnn1-c1ccccc1)c1nnnn1-c1ccccc1	100*	/	-18	100*	13
O=S(=O)(NC1CC2CCC1C2)c1ccc(Br)cc1 (stereo not drawn)	-6	0	-1	-2	67*
CCn1c(=O)c(C(=O)Nc2nc3ccccc3[nH]2)c(O)c2ccccc21	100*	/	-4	100*	?
C[C@@H](CN1CCC[C@H]1CN1C(N)=NC[C@@H]1Cc1ccccc1)N1C[C@@H](Cc2ccccc2)N(CCc2ccc(Cl)c(Cl)c2)C1=N	/	/	-13	/	5
CCCc1nnc(NC(=O)c2c(O)c3cccc4c3n(c2=O)CCC4)s1	96*	/	/	88*	/
O=Cc1cc2ccccc2nc1SCc1ccc(Cl)c(Cl)c1	99*	/	51	56	1
COc1ccc(C(=O)N2CCc3cc(OC)c(OC)cc3C2)cc1OC	9	/	-23	9	1
Cc1ccc(C(=O)NC(=S)NNC(=O)CC#N)cc1	-14	12*	-33	10	0
CCOC(=O)c1ccc(-c2c(-c3ccc4c(c3)OCO4)noc2-c2ccsc2)cc1F	96*	1	-28	-10	-1
CC1SC(C)C(=O)N(CC(=O)NCc2ccc(F)cc2)C1=O (stereo not drawn)	0	1	16	-2	-2
O=C(O)C1=CC(C2CCCCC2)CC(OCCCCO)O1 (stereo not drawn)	-3	/	/	6	/
CCCCCCC(Cl)(Cn1ccnc1)c1ccccc1 (stereo not drawn)	13	2	-12	5	255*
CCOC(=O)OC(C)OC(=O)C1N2C(=O)C(NC(=O)C(N)c3ccccc3)C2SC1(C)C (stereo not drawn)	100*	/	/	101*	/
O=C(NC(=S)NCc1ccc2c(c1)OCO2)c1ccccc1	6	0	-14	-5	52*
CCOc1ccc(/C=C2/SC(=O)NC2=S)cc1	100*	/	-23	66	18
CC(C)(C)CN1C(=O)C(=O)NC[C@H]1Cc1ccc(O)cc1	/	-1	-43	/	-1
Cc1ccc(OCC(=O)Nc2ccc(Cl)cc2C(=O)c2ccccc2)cc1	10	/	-17	3	-1
O=C(Nc1nnc(-c2ccc3c(c2)CCCC3)o1)c1c(F)cccc1F	12	0	-55	7	3
COc1ccc(NC(=O)CSc2nccn2C)cc1S(N)(=O)=O	3	11*	12	3	0
COc1cccc(CN2CC3(CCN(Cc4ccccn4)CC3)c3c([nH]c4cc(OC)ccc34)[C@H]2CO)c1	/	-1	/	/	/
SMILES	Sa ugtP lethal	TcdB inh	PrP 5UTR inh	RN4220 kill	PfHsp40 yeast
COc1ccc(O)c(-c2cc(-c3cccc(Br)c3)n[nH]2)c1	86*	/	-58	42	2
CN1CCN(N=Cc2ccc(-c3ccccc3)cc2)CC1	-2	/	/	7	/
CC(C)(C)c1cc(C(=O)NN=Cc2ccccc2O)n(-c2ccccc2)n1	100*	/	/	68	/
COC(=O)[C@@]12CCCCN1[C@H](c1ccc(-c3ccccc3)c(OC)c1)[C@H]1C(=O)N(C)C(=O)[C@H]12	/	12*	-27	/	11
COc1ccc(C(=O)NNC(=S)NC(=O)c2ccco2)cc1	-6	/	3	34	4
CCC(C)C1CN(C(C)CN2CCCC2CN2C(N)=NCC2Cc2ccccc2)C(=N)N1CCCC1CCCC1 (stereo not drawn)	100*	/	/	100*	/
N#C/C(=C\c1ccc(N2CCOCC2)o1)C(=O)Nc1ccc(O)cc1	-9	19*	-37	4	2
CCOC(=O)C1CCCN(C2CC(=O)N(c3ccc(C)cc3)C2=O)C1 (stereo not drawn)	2	0	-18	7	1
COc1cc(SC#N)ccc1N=Cc1c(C)[nH]n(-c2cccc3ccccc23)c1=O	-3	/	/	-19	/
O=[N+]([O-])c1ccc(C2=NN(CCO)C(=Nc3ccc(OC(F)(F)F)cc3)SC2)cc1	-24	1	-7	5	53*
CCC(=O)N1C[C@@H](C)[C@@H](OC)CN(C)C(=O)c2ccc(NS(C)(=O)=O)cc2OC[C@H]1C	/	-1	/	/	/
C[C@@H]1CCCCO[C@@H](CN(C)S(=O)(=O)c2cccs2)[C@H](C)CN([C@H](C)CO)C(=O)c2cc(NS(=O)(=O)c3ccc(F)cc3)ccc2O1	/	-8	/	/	/
c1ccc(Oc2ccc(-c3ccn[nH]3)cc2)cc1	1	2	-87	8	8
Cc1ccc(S(=O)(=O)N2C(c3ccc(Cl)c(Cl)c3)CC=C(C(=O)O)C2c2ccccc2)cc1 (stereo not drawn)	90*	/	/	28	/
COc1ccc(C(=O)N2C[C@@H]3[C@H](c4ccccc42)[C@@H](CO)N3Cc2ccc3c(c2)OCO3)cc1	/	0	/	/	/
COc1ccccc1C(=O)NN=Cc1c[nH]c2ccccc12	0	/	/	2	/
Oc1ccc(Br)cc1-c1nc2cnccn2c1NC1CCCCC1	-18	2	-17	-10	94*
CCC(=O)N(C)C[C@@H]1Oc2ncc(-c3ccccc3F)cc2C(=O)N([C@@H](C)CO)C[C@H]1C	/	0	/	/	/
Cn1c(=O)c(C(=O)NNC(=O)c2cccc(Cl)c2)c(O)c2ccccc21	100*	1	-14	100*	19
Nc1nonc1C(=O)NCCN=Cc1cc(Cc2ccccc2)cc(Br)c1O	49	/	-21	-8	702*
CO[C@H]1CN(C)C(=O)c2cc(NC(=O)C3CCCC3)ccc2OC[C@@H](C)N(C)C[C@@H]1C	/	0	/	/	/
CN(CC(Cc1ccccc1)N(CC(Cc1ccccc1)N(CCC(C)(C)C)N=O)N=O)N=O (stereo not drawn)	24	/	/	11	/
COc1cc(OC)c(NC(=S)Nc2cc(Cl)cc(Cl)c2)cc1Cl	93*	0	7	99*	1
c1cc2cc(-c3c(-c4ccc5c(c4)OCO5)noc3-c3ccsc3)ccc2[nH]1	/	1	-68	/	-1
CCOC(=O)/C(=N\Nc1ccccc1)N1CC1	/	1	-38	/	-1
SMILES	Sa ugtP lethal	TcdB inh	PrP 5UTR inh	RN4220 kill	PfHsp40 yeast
COc1ccc(CN(C)C[C@H]2Oc3ccc(NC(=O)Cc4ccccc4)cc3C(=O)N([C@@H](C)CO)C[C@@H]2C)cc1	/	1	/	/	/
COc1ccccc1CNC(=O)CSc1ccc(-c2ccccn2)nn1	7	2	-16	3	314*
O=C(NNC(=O)c1cc(Cl)ccc1O)c1ccc(NS(=O)(=O)c2cccs2)cc1	-6	0	-16	17	351*
COc1ccc2nc(N3CCCCC3)c(/C=C3\SC(=S)NC3=O)cc2c1	73	1	-15	77	1
CNC(=O)C[C@H]1CC[C@@H]2[C@H](COc3ccc(NS(=O)(=O)c4ccccc4C)cc3C(=O)N2C)O1	/	12*	/	/	/
Cc1cc(C(=O)OCC(=O)NC2CCCCC2)c(C)o1	6	/	-14	-1	-1

Screening data: PubChem BioAssay, several laboratories
